# DT40 TDP1 CPT = growth inhibition of DT40 Tdp1-/-;hTDP1 cells with camptothecin (screen for TDP1 inhibitors); chicken DT40 Tdp1-/-;hTDP1 cells + 20 nM CPT, ATP luminescence, 48 h; Potency, µM (series often up to 46.2 µM), for the others: at the highest dose activity change, negative = growth inhibition, actives largely listed as inhibitors; 12% of 420,000 active; note: potency is the fitted concentration of half-maximal effect; nearly all actives have a fitted effect of over 55% in size
#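 Chicken DT40 Tdp1-/- cells complemented with human TDP1, 400 cells/well, exposed to compounds plus 20 nM camptothecin for at least 48 h at 37 C; viability read as ATP content by CellTiter-Glo luminescence.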
# HT1080 IDH1KD tx = HT-1080 IDH1 knockdown cell toxicity (counter line); Potency, µM (top dose mostly 46.1 µM), for inactives: at the top dose activity, negative = toxicity, most hits filed as cytotoxic; HT-1080 IDH1 knockdown viability, ATP luminescence, 48 h; 2% of 360,000 active; AID 686971;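 note: potency is the fitted concentration of half-maximal effect; 0% = DMSO wells and -100% = cell-free medium wells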
#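 In this qHTS, HT-1080 cells depleted of IDH1 are exposed for 48 h at 37 °C to compound titrations. Toxicity is scored from CellTiter-Glo luminescence, with DMSO as full viability and medium alone as none.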
# IL-1B inflam inh = inflammasome signaling inhibition, IL-1 beta readout | AID 743279 | THP-1 LPS/ATP IL-1B secretion, AlphaLISA, 16 h; hits give low values | 4.7% of 360,000 active | activity change, % at 57.5 µM; in the data active = activity change below about -50%; inconclusive = mostly about -30% to -49%
#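 Secreted IL-1B measured by AlphaLISA bead assay after 16 h compound exposure of THP-1 cells; compounds (final up to 57.5 uM) added 1 h before LPS (250 ng/mL) and ATP (1.25 mM) stimulation; lower signal means less secretion.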
# TDP1 cell noCPT = qHTS for Inhibitors of human tyrosyl-DNA phosphodiesterase 1 (TDP1): qHTS in cells in absence of CPT | DT40 Tdp1-/- hTDP1 cells, no CPT, ATP luminescence, 48 h | Potency, µM (doses to about 46.2 µM), for the others: top-dose activity change, negative = growth inhibition, hits mostly inhibitors | 15% of 420,000 active; note: potency is the fitted concentration of half-maximal effect; nearly all actives have a fitted effect of over 55% in size
#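 A cellular qHTS used chicken DT40 cells lacking endogenous Tdp1 but carrying stably transfected human TDP1. Compounds were applied without camptothecin, and cell growth kinetics were judged by ATP-dependent luminescence after ≥48 hr.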
# HT1080NT lethal = kills 2HG-producing HT-1080-NT fibrosarcoma cells | Potency, µM (top dose mostly 46.1 µM), without a hit: at the top dose activity, negative = less viability, usual class: cytotoxic | 1.6% of 360,000 active | HT-1080-NT fibrosarcoma viability, CellTiter-Glo ATP luminescence, 48 h | AID 686970;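 note: NT is the 2HG producing partner of a matched IDH1 knockdown line; potency is the fitted concentration of half-maximal effect; 0% = DMSO-treated cells and -100% = media-only wells without cells; nearly all actives have a fitted effect of over 55% in size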
#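 750 cells/well, RPMI + 5% FBS; 2 h settle, compound pin-transfer, 48 h at 37 degrees C. CellTiter-Glo 10 min RT, luminescence. Normalized to DMSO and media-only wells.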
# An asterisk follows results filed as active; u = inconclusive; x = no result given; ! = a repeat was not active; [ ] = remark or other dose. Sampled rows, rich in hits. Any-hit rate of the full collection: about 19%. Unless noted, calls come from the whole dose curve; as a rule, active = well fitted curve in the direction sought with a large enough effect; inconclusive = small, poorly fitted or top-dose-only effect, or another doubt; inactive = no such curve, though single readings can be large; an effect the other way counts as inactive or inconclusive. Unless noted, % is set by controls: 0 for no effect and ±100 for the full control effect.
SMILES,DT40 TDP1 CPT,HT1080 IDH1KD tx,IL-1B inflam inh,TDP1 cell noCPT,HT1080NT lethal
CCCCNC(=O)c1cn(CC(C)C)c(=O)c2c1c1ccccc1n2C,7%,8%,26,-6%,u
O=C(NCc1ccccc1)c1cc(C2CCCN(S(=O)(=O)c3ccccc3)C2)on1 (configuration not stated),u,1%,-13,u,0%
Cc1ccccc1C(=O)N1CCc2c(cnc(C)c2CNC(=O)CN2CCCCC2)C1,3%,x,x,-11%,x
CC(C)C(=O)Nc1ncc(Cc2cccc(Cl)c2)s1,u,-27%,-72*,u,-21%
CCOc1ccccc1C(=O)Nc1cc(-c2nc3cccnc3s2)ccc1C,8.2µM*,x,x,5.2µM*,x
CC(=O)NC(Cc1cccc(F)c1)C(=O)NC1CCN(c2nnnn2-c2ccccc2)CC1 (configuration not stated),0%,-1%,8,-1%,-4%
N#Cc1nc(COc2ccccc2)oc1N1CCCCC1,u,7%,-8,-19%,6%
Cc1ccc(Nc2ccccc2)cc1,-11%,2%,3,-6%,4%
COc1ccc2cc1Oc1ccc(cc1)CC1c3c(cc(OC)c4c3Oc3cc5c(cc3O4)CCNC5C2)CCN1C (configuration not stated),2.9µM*,18µM*,-11,1.6µM*,u
CCOC(=O)c1c(C)[nH]c(C(=O)CSc2nc(C)cc(C)n2)c1C,15µM*,-3%,-26,21µM*,5%
O=C(CSCc1cccc(CSCC(=O)Nc2ccc3ccccc3c2)n1)Nc1ccc2ccccc2c1,u,-19%,-26,15µM*,-7%
C=CCn1c2ccccc2c(=O)c2cc(C#Cc3cc(OC)cc(OC)c3)ccc21,16µM*,-2%,0,u,11%
C=CCN1c2ccccc2[C@]23C[C@@H](C(=O)OC)N(C(=O)c4cc(C)oc4C)C2=NC(C(=O)OC)=C(C(=O)OC)[C@H]13,u,-16%,-65*,u,-23%
O=C(NC(NCc1cccnc1)C(Cl)(Cl)Cl)c1cccc2ccccc12 (configuration not stated),u,-4%,16,15µM*,0%
COc1ccc2c(c1)C=C(CN1CCC(CO)(CCc3ccccc3)CC1)CO2,u,-18%,-60*,u,-8%
CC(C)c1ccc(NCCC(=O)c2cccs2)cc1,5.2µM*,8%,-26,5.2µM*,16%
COc1cc(/C=C2\CCC/C(=C\c3ccc(O)c(OC)c3)C2=O)ccc1O,7.1µM*,5.8µM*,-95*,8.2µM*,18µM*
CCC(=O)Nc1nc2ccccc2n1CCN1CCOCC1,-8%,22%,17,-2%,9%
O=c1c2ccccc2[nH]c2ccccc12,8.2µM*,-1%,-9,16µM*,-3%
Cn1nc(C(F)(F)F)c(C#N)c1N1CCN(c2ccc(F)cc2)CC1,u,-11%,-12,21µM*,-7%
Cc1ccc(NC(=O)CN2c3cccc4cccc(c34)S2(=O)=O)cc1,23µM*,-8%,-17,u,-8%
O=C1c2ccccc2C(c2nnnn2Cc2ccccc2)N1Cc1cccs1 (configuration not stated),-2%,7%,0,u,12%
Cc1nc2ccccc2c(=O)n1NC(=O)c1ccc([N+](=O)[O-])cc1,-13%,-5%,0,-11%,1%
COc1ccc(-c2nc(CN3CCN(c4ccccc4OC)CC3)c(C)o2)cc1,u,-16%,-97*,u,-13%
Cc1ccc(-n2nnc(-c3nsc(NC(=O)c4ccc(C)c(C)c4)n3)c2C)cc1,13µM*,x,x,13µM*,x
SMILES,DT40 TDP1 CPT,HT1080 IDH1KD tx,IL-1B inflam inh,TDP1 cell noCPT,HT1080NT lethal
C/C(=C(/CCO)SSCC1CCCO1)N(C=O)Cc1cnc(C)nc1N (configuration not stated),21µM*!,6%,9,21µM*,-3%
CCN(CC(=O)Nc1ccccc1C(F)(F)F)C(=O)CN1C(=O)NC(C)(c2ccc3ccccc3c2)C1=O (configuration not stated),u,-1%,-10,-13%,-9%
CN(c1ccccc1)S(=O)(=O)c1ccc(C(=O)N2CCc3ccccc3C2)cc1,u,-6%,19,u,-7%
CCN(CC(=O)NCc1ccc(Cl)cc1)C(=O)c1cc(OC)cc(OC)c1,1%,-17%,-9,-28%,-1%
CC(C)C(=O)N=C1SC2CS(=O)(=O)CC2N1Cc1ccccc1 (configuration not stated),1%,12%,0,u,5%
CCOc1ccc(NS(=O)(=O)c2ccc(OCC)c3ncccc23)cc1,11µM*,10µM*,29,10µM*,11µM*
Cn1c(-c2ccc(CN3CCCCC3)o2)nc2ccccc21,-11%,9%,7,-23%,6%
O=C(CSCc1ccccc1)NNc1c(F)c(F)cc(F)c1F,18%,-4%,-3,-18%,-2%
COc1ccc(Cl)cc1NC(=O)CSc1cn(CC(=O)N2CCCC2)c2ccccc12,12µM*,x,x,3.3µM*,x
Cc1ccc(NC(=O)CSc2nc3ccc(NC(=O)COc4ccc(C)cc4)cc3s2)cc1,10µM*,x,x,18µM*,x
COC(=O)c1ccc(NC(=O)c2c(NCc3cccc(F)c3)sc3c2CCCC3)cc1,21µM*,x,x,16µM*,x
CC(C)[C@H](NC(=O)OC(C)(C)C)c1cc(C(=O)NCCO)c(N)s1,-22%,8%,-28,-7%,-5%
Cc1cc(F)ccc1NC(=O)CCSc1nc(-c2ccco2)cc(C(F)(F)F)n1,-24%,x,x,-24%,x
CN1CCn2c1nc(N1CCOCC1)nc2=O,3%,11%,10,-5%,14%
CCCCNc1c(-c2cccc(-c3cc(C(C)=O)cs3)c2)nc2cc(C)ccn12,u,-53%,-80*,u,u
COc1ccc(-c2c(C#Cc3ccsc3)c3cc(-c4ccc5cc[nH]c5c4)ccc3n2C)cc1,u,-2%,11,21µM*,1%
COc1ccc(-c2nc3ccc(Cl)cn3c2Cc2ccc(C)cc2)cc1OC,u,u,-16,u,u
COc1ccc(OC)c2sc(NC(=O)CCS(=O)(=O)c3ccccc3)nc12,5.2µM*,5%,-21,4.6µM*,6%
COc1ccccc1CNC(=O)CC(C)C,23µM*,23%,7,u,16%
Cc1ccc(-n2nc(C)c3c(C(F)(F)F)cc(-c4cccnc4)nc32)cc1Cl,0%,x,x,1%,x
COc1ccc(-n2nnnc2C2CCN(S(=O)(=O)c3ccc(F)cc3Cl)CC2)cc1,u,x,x,16µM*,x
